In PubChem BioAssay (EPA / NIEHS):
Inconclusive results are not listed. The source made the active and inactive calls. How the source made its calls, unless noted: active means hit-call score of the fitted dose curve at least 0.9, where 1 is the maximum; inconclusive means response in the unintended direction; inactive means score below 0.9.

Assays:
[1] = Tanguay_ZF_120hpf_TRUN_legacy: (Legacy) Oregon State University Tanguay Lab 120 Hour Post-fertilization zebrafish Assay for Truncated Body (AID 2283655)
Outline: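 Single dechorionated zebrafish embryos received test chemical from 6 hpf in 0.64% DMSO, kept at 28C. At 120 hpf, brightfield inspection noted any truncated body.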

[2] = Tanguay_ZF_120hpf_NC_legacy: (Legacy) Oregon State University Tanguay Lab 120 Hour Post-fertilization zebrafish Assay for Notochord and Tail Malformation (AID 2283656)
Outline: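 Binary scoring of notochord distortion by brightfield microscopy; embryos dying were not scored. Wild-type Tropical 5D embryos, chorion removed, exposed singly and statically from 6 to 120 hpf, 28C, sealed, 0.64% DMSO.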

[3] = read-out: ABC Transporter (ABCB1), ABCB1 (gene 5243); test: CLD_ABCB1_6hr: CellzDirect (CLD) Gene Expression Assay for ABC Transporter (ABCB1) at 6 hours (AID 2283659);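 further: hits raise ABCB1 transcript above the DMSO vehicle baseline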
Outline: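 ABCB1 transcript measured by quantitative nuclease protection assay, chemiluminescent read-out, 6 h after dosing human hepatocyte cultures (0.2% DMSO vehicle, daily redosing). Activity fitted as increase over DMSO baseline; cytotoxicity flagged by phase-contrast morphology.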

[4] = test system: Thyroperoxidase (TPO), gene 54314; test: CCTE_Simmons_AUR_rTPO: CCTE's Amplex UltraRed Assay for Thyroperoxidase (TPO) Inhibition, Simmons Lab (AID 2283662);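 further: potency for loss of signal meaning inhibition of peroxidase activity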
Outline: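 Endpoint is decreased Amplex UltraRed fluorescence after a 30-min, 37C reaction of rat thyroid microsomes with 300 uM H2O2. Eight test concentrations (5 nM–87.5 uM final) in 0.5% DMSO, three biological replicates each.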

[5] = CCTE_Simmons_CellTiterGLO_HEK293T: Viability Assessment in CCTE's Assays for Thyroperoxidase (TPO) Inhibition, Simmons Lab (AID 2283665);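 on AC50: cells exposed to compound for 24 h before readout; actives reduce ATP signal below DMSO vehicle meaning cytotoxicity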
Outline: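 Cells were seeded overnight, then exposed to an eight-point series up to 87.5 uM final for 24 hours. CellTiter-Glo reagent was added and luminescence read after 20 min, giving ATP-based viability versus DMSO.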

[6] = read-out: alkyl and aryl transferase (GSTA2), GSTA2 (gene 2939); test: CLD_GSTA2_6hr: CellzDirect (CLD) Gene Expression Assay for alkyl and aryl transferase (GSTA2) at 6 hours (AID 2283666)
Outline: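 GSTA2 transcript induction at 6 h, quantified by nuclease protection (qNPA) with chemiluminescent detection, in human liver primary hepatocytes exposed to several compound concentrations with 0.2% DMSO as baseline; phase-contrast morphology annotated apparent cytotoxicity.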

[7] = read-out: sulfotransferase (SULT2A), SULT2A1 (gene 6822); test: CLD_SULT2A_6hr: CellzDirect (CLD) Gene Expression Assay for sulfotransferase (SULT2A) at 6 hours (AID 2283669);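 further: hits raise transcript level above the DMSO vehicle baseline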
Outline: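 Measured 6 h after dosing, SULT2A1 mRNA in human hepatocyte lysates was quantified by S1 nuclease protection with chemiluminescent detection. Increases fitted against 0.2% DMSO vehicle baseline; phase-contrast cytotoxicity recorded yes/no.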

[8] = CLD_ACTIN_24hr: CellzDirect (CLD) Gene Expression Assay for Baseline Control (Actin) at 24 hours (AID 2283670)
Outline: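 This 24 h qNPA (S1 nuclease protection, chemiluminescence) actin transcript readout in cultured human liver primary cells serves as baseline control. Signal is fitted upward relative to 0.2% DMSO; chemicals tested at multiple concentrations across two donor preparations.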

[9] = read-out: glucuronosyltransferase (UGT1A1), UGT1A1 (gene 54658); test: CLD_UGT1A1_6hr: CellzDirect (CLD) Gene Expression Assay for glucuronosyltransferase (UGT1A1) at 6 hours (AID 2283672)
Outline: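 UGT1A1 mRNA induction, read by quantitative nuclease protection assay, 6 h after dosing primary human hepatocytes (two donors, 0.2% DMSO vehicle). Gain of signal fitted relative to vehicle.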

[10] = CLD_ACTIN_6hr: CellzDirect (CLD) Gene Expression Assay for Baseline Control (Actin) at 6 hours (AID 2283676);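 further: active means increased actin mRNA relative to DMSO vehicle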
Outline: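 Baseline actin transcript level measured by qNPA (S1 nuclease protection, chemiluminescence) in human hepatocyte cultures 6 h after chemical exposure; 0.2% DMSO vehicle as reference, cytotoxicity noted from morphology.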

[11] = read-out: Cytochrome P450 2B6 (Homo sapiens) (UniProt P20813); test: CLD_CYP2B6_6hr: CellzDirect (CLD) Gene Expression Assay for xenobiotic metabolism (CYP2B6) at 6 hours (AID 2283677);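 further: actives raise CYP2B6 transcript above DMSO baseline so AC50 marks an inducer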
Outline: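 CYP2B6 transcript levels, read by chemiluminescent qNPA, were fitted for increase versus DMSO baseline; cultured human liver hepatocytes from two donor preparations were harvested 6 h after exposure to test chemicals at multiple concentrations.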

[12] = CCTE_Padilla_ZF_144hpf_TERATOSCORE: (Legacy) CCTE's 144 Hour Post-fertilization zebrafish Assay Teratoscore, Padilla Lab (AID 2283679; active means hit-call score of the fitted dose curve at least 0.9, where 1 is the maximum; inactive means score below 0.9;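 on AC50: zebrafish embryos with chorions exposed by immersion from 6-8 hpf to 5 dpf with daily renewal; teratogenicity score from eye scoring of death hatching and malformations at 144 hpf; higher score means more developmental defects relative to DMSO baseline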)
Outline: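 Larvae scored by eye at 144 hpf for death, hatching and malformations after a day in clean Hanks'. Before that, daily-renewed exposure at 80 uM (0.4% DMSO, 26C) from roughly 6-8 hpf through 5 dpf, 4 embryos per chemical.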

[13] = Tanguay_ZF_120hpf_TR_legacy: (Legacy) Oregon State University Tanguay Lab 120 Hour Post-fertilization zebrafish Assay for Touch Response (AID 2283667)
Outline: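 Readout is presence or absence of touch response in 120 hpf zebrafish larvae, assessed by brightfield observation after continuous static exposure at 28C. Final vehicle was 0.64% (vol/vol) DMSO.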

[14] = read-out: solute carrier (SLC10A1), SLC10A1 (gene 6554); test: LTEA_HepaRG_SLC10A1: Life Technologies and Expression Analysis (LTEA) Assay for solute carrier (SLC10A1) using HepaRG (AID 2283657; active means hit-call score of the fitted dose curve at least 0.9, where 1 is the maximum; inactive means score below 0.9); details: mRNA level, 48 h; actives raise or lower the signal
Outline: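 Cryopreserved HepaRG cells are thawed, plated and cultured 48 h; medium is then switched to serum-free induction medium and chemicals added (8 points, max 100 uM, 0.5% DMSO). After 48 h, RNA is isolated and SLC10A1 quantified by qRT-PCR.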

[15] = read-out: matrix metalloproteinase-1 (MMP1), MMP1 (gene 4312); test: LTEA_HepaRG_MMP1: Life Technologies and Expression Analysis (LTEA) Assay for matrix metalloproteinase-1 (MMP1) using HepaRG (AID 2283658; active means hit-call score of the fitted dose curve at least 0.9, where 1 is the maximum; inactive means score below 0.9); details: mRNA level, 48 h; actives raise or lower the signal
Outline: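 In this screen, human liver HepaRG cultures receive each chemical in duplicate for 48 h (top 100 uM, 0.5% DMSO). MMP1 expression is then quantified by TaqMan qRT-PCR with ACTB/GAPDH/POLR2A normalization.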

[16] = read-out: organic anion transporter (SLCO1B1), SLCO1B1 (gene 10599); test: CLD_SLCO1B1_6hr: CellzDirect (CLD) Gene Expression Assay for organic anion transporter (SLCO1B1) at 6 hours (AID 2283668);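 further: active means mRNA induction above DMSO baseline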
Outline: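 SLCO1B1 mRNA induction measured 6 h after dosing by quantitative nuclease protection with chemiluminescent read-out, in human primary hepatocyte cultures given chemicals at several concentrations (vehicle 0.2% DMSO). Increase over DMSO baseline fitted; morphology-based cytotoxicity annotated yes/no.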

[17] = read-out: Cytochrome P450 (CYP24A1_1), CYP24A1 (gene 1591); test: LTEA_HepaRG_CYP24A1_1: Life Technologies and Expression Analysis (LTEA) Assay for Cytochrome P450 (CYP24A1_1) using HepaRG (AID 2283671; active means hit-call score of the fitted dose curve at least 0.9, where 1 is the maximum; inactive means score below 0.9); details: mRNA level, 48 h; actives raise or lower the signal
Outline: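 Cultures of human HepaRG were treated in duplicate for 48 h (0.5% DMSO vehicle, highest dose 100 uM). CYP24A1 mRNA by qRT-PCR, normalized to ACTB, GAPDH, POLR2A.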

[18] = read-out: Cytochrome P450 2C19 (Homo sapiens) (UniProt P33261); test: CLD_CYP2C19_6hr: CellzDirect (CLD) Gene Expression Assay for xenobiotic metabolism (CYP2C19) at 6 hours (AID 2283678)
Outline: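 CYP2C19 transcript induction was quantified by quantitative nuclease protection assay with chemiluminescent read-out, 6 h after dosing. Cells were primary human hepatocytes from two donor preparations, given fresh dosing solutions daily in 0.2% DMSO vehicle. Activity was relative to DMSO.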

[19] = read-out: xenobiotic metabolism (CYP1A2), CYP1A2 (gene 1544); test: CLD_CYP1A2_6hr: CellzDirect (CLD) Gene Expression Assay for xenobiotic metabolism (CYP1A2) at 6 hours (AID 2283663)
Outline: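 mRNA levels quantified by quantitative nuclease protection assay with chemiluminescence, 6 h after dosing human primary hepatocyte cultures (two donors) across several concentrations, vehicle 0.2% DMSO. Induction fitted upward versus DMSO; phase-contrast cytotoxicity annotated.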

Measured: AC50

Sequence of Cytochrome P450 2C19 (Homo sapiens) (P33261 whole entry, looked up): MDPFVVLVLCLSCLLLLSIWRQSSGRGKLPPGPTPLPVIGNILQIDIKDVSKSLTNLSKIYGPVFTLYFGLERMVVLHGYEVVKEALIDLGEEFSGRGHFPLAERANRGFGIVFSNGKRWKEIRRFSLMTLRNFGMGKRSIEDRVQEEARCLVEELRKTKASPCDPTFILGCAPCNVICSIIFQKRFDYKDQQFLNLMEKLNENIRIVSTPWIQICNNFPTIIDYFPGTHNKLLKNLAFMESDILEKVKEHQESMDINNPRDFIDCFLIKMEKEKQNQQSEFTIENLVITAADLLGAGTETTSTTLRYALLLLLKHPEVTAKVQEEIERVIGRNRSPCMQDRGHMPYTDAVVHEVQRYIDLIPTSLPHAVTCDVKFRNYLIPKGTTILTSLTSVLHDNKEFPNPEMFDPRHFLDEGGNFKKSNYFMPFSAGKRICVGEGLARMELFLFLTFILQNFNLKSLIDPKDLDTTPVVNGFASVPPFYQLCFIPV

Oc1ccc(C(c2ccc(O)cc2)C(Cl)(Cl)Cl)cc1
inactive: [2] | [3] | [6] | [7] | [8] | [9] | [10] | [11]
active: [1] 69.5 µM | [4] 4.87 µM | [5] 28.8 µM | [12] 17.1 µM

CCOC(=O)COc1cc(-n2ncc(C(F)(F)F)c(C)c2=O)c(F)cc1Cl
active: [11] 2.49 µM | [12] 0.458 µM
inactive: [1] | [2] | [3] | [13] | [7] | [8] | [9]

CC(C)(C)[C@@H](O)[C@@H](Cc1ccc(Cl)cc1)n1cncn1
inactive: [1] | [2] | [3] | [6] | [13] | [7] | [8] | [9] | [10]
active: [11] 1.73 µM | [12] 46.7 µM

S=C([S-])NCCNC(=S)[S-].[Mn+2]
active: [14] 9.93 µM | [4] 12.6 µM | [7] 3.97 µM | [12] 1.04 µM
inactive: [1] | [2] | [15] | [6] | [13] | [16] | [17] | [10]

O=C(Nc1ccc([N+](=O)[O-])cc1Cl)c1cc(Cl)ccc1O
active: [4] 3.56 µM | [5] 5.34 µM | [12] 1.65 µM
inactive: [1] | [2] | [3] | [6] | [16] | [10]

CCOC(=O)C(C)Oc1ccc(Oc2nc3ccc(Cl)cc3o2)cc1 (stereo not drawn)
active: [4] 43.6 µM | [12] 2.06 µM
not listed: [14] | [15] | [17] | [18] | [19]
inactive: all other assays above

c1ccc2[nH]c(-c3cscn3)nc2c1
inactive: [1] | [2] | [3] | [6] | [13] | [9] | [10] | [18]
active: [11] 10.2 µM | [12] 52.8 µM

COC(=O)CSc1cc(N=c2sc(=O)n3n2CCCC3)c(F)cc1Cl
inactive: [1] | [2] | [3] | [13] | [7] | [9] | [18]
active: [11] 1.82 µM | [12] 0.0125 µM

COc1c(Cl)ccc(Cl)c1C(=O)O
not listed: [4] | [5] | [11] | [14] | [15] | [17]
inactive: all other assays above

CCNc1nc(N)nc(Cl)n1
inactive: [1] | [2] | [3] | [6] | [13] | [7] | [9] | [12]

COC(=O)c1ccc(I)cc1S(=O)(=O)NC(=O)Nc1nc(C)nc(OC)n1
active: [11] 0.397 µM
not listed: [4] | [5] | [13] | [14] | [15] | [17] | [19]
inactive: all other assays above

CCC(C)OC(=O)N1CCCCC1CCO (stereo not drawn)
not listed: [4] | [5] | [14] | [15] | [17] | [19]
inactive: all other assays above

O=C(O)c1ccccc1
inactive: [1] | [2] | [14] | [15] | [13] | [17]
